Source: PubChem BioAssay (EPA / NIEHS)
Activity calls are given as the source filed them. How the source made its calls: active means hit-call score of the fitted dose curve at least 0.9, where 1 is the maximum; inactive means score below 0.9.

Tests used:
Details in all cases: primary human lung fibroblasts
[1] = read-out: Plasminogen activator inhibitor-1 (PAI1), SERPINE1 (gene 5054); assay: BSK_MyoF_PAI1: BioMAP Diversity Plus: MyoF Assay for Plasminogen activator inhibitor-1 (PAI1) Biomarker Activity (AID 2284256)
Method in brief: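 Primary human lung fibroblasts treated with chemical for 24 h; PAI-1 levels quantified by ELISA relative to DMSO. Cytotoxicity was assessed in parallel cultures by SRB total-protein staining (0.1% SRB after 10% TCA fixation, 560 nm).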

[2] = read-out: Interleukin-8 (IL8), CXCL8 (gene 3576); assay: BSK_MyoF_IL8: BioMAP Diversity Plus: MyoF Assay for Interleukin-8 (IL8) Biomarker Activity (AID 2284261)
Method in brief: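 Human lung fibroblast (MyoF system) cultures dosed for 24 h, then IL-8 measured by ELISA. Response taken relative to DMSO; parallel SRB total-protein staining for cytotoxicity.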

[3] = read-out: Decorin, DCN (gene 1634); assay: BSK_MyoF_Decorin: BioMAP Diversity Plus: MyoF Assay for Decorin Biomarker Activity (AID 2284265)
Method in brief: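 Human lung fibroblast cultures were dosed for 24 h, and decorin was then measured by ELISA. Parallel cultures were stained with sulforhodamine B for total protein as a cytotoxicity check. Gain of signal was fitted relative to DMSO.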

[4] = BSK_MyoF_SRB: Viability Assessment in the BioMAP Diversity Plus: MyoF Assay (AID 2284267);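 further: total protein by SRB absorbance in parallel cultures as cytotoxicity measure; cells assessed 24 h after compound addition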
Method in brief: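 Confluent human lung fibroblasts were exposed to test chemicals for 24 h. Parallel wells were then fixed in 10% TCA, stained with 0.1% sulforhodamine B and measured at 560 nm. DMSO served as baseline for curve fitting.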

[5] = read-out: TIMP metallopeptidase inhibitor 1 (TIMP1), TIMP1 (gene 7076); assay: BSK_MyoF_TIMP1: BioMAP Diversity Plus: MyoF Assay for TIMP metallopeptidase inhibitor 1 (TIMP1) Biomarker Activity (AID 2284269)
Method in brief: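 Primary human lung fibroblasts, MyoF multiplex system; chemical exposure 24 h; TIMP-1 by ELISA; positive fitting direction vs DMSO control.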

Measured: AC50

CC(C=O)Cc1ccc2c(c1)OCO2 (stereo not given)
inactive: [1] | [2] | [3] | [4] | [5]

CCOP(=S)(OCC)OP(=S)(OCC)OCC
inactive: [1] | [2] | [3] | [4] | [5]

Oc1c(Br)cc(Br)cc1Br
active: [2] 13.9 µM
inactive: [1] | [3] | [4] | [5]

Oc1cccc(-c2ccccc2)c1
inactive: [1] | [2] | [3] | [5]
active: [4] 31.1 µM

Cc1cc(C(C)(C)c2ccc(O)c(C)c2)ccc1O
inactive: [1] | [2] | [3] | [5]
active: [4] 13.7 µM

CC(C)=CC1C(C(=O)OCc2cccc(Oc3ccccc3)c2)C1(C)C (stereo not given)
inactive: [1] | [2] | [3] | [4] | [5]

Cc1c([N+](=O)[O-])c(C)c([N+](=O)[O-])c(C(C)(C)C)c1[N+](=O)[O-]
inactive: [1] | [2] | [3] | [4] | [5]

O=S(=O)(c1ccc(Cl)cc1)c1cc(Cl)c(Cl)cc1Cl
inactive: [1] | [2] | [3] | [4] | [5]

CCOP(=S)(OCC)SCS(=O)(=O)C(C)(C)C
inactive: [1] | [2] | [3] | [4] | [5]

C#CCOC(=O)/C=C(C)/C=C/CC(C)CCCC(C)C (stereo not given)
active: [2] 4.33 µM
inactive: [1] | [3] | [4] | [5]

CC(C)N(C(=O)CCl)c1ccccc1
active: [1] 3.09 µM | [2] 20 µM | [3] 6 µM | [4] 3.67 µM | [5] 3.53 µM

O=[N+]([O-])c1cccc2ccccc12
inactive: [1] | [2] | [3] | [4] | [5]

Cc1cc(Cl)ccc1N
inactive: [1] | [2] | [3] | [4] | [5]

c1ccc2sc(SNC3CCCCC3)nc2c1
active: [2] 6.46 µM
inactive: [1] | [3] | [4] | [5]

O=C(CCl)NCO
active: [2] 3.97 µM
inactive: [1] | [3] | [4] | [5]

CCOP(=O)(OCC)OC(=CCl)c1ccc(Cl)cc1Cl
inactive: [1] | [2] | [5]
active: [3] 20 µM | [4] 30.4 µM

C=CC(Cl)CCl (stereo not given)
active: [1] 0.806 µM | [4] 9.58 µM | [5] 0.061 µM
inactive: [2] | [3]

c1ccc(-c2cccc(-c3ccccc3)c2)cc1
active: [2] 20 µM | [4] 22.5 µM
inactive: [1] | [3] | [5]

COCC(=O)N(c1c(C)cccc1C)[C@H](C)C(=O)OC
inactive: [1] | [2] | [3] | [4] | [5]

C[C@]12CC[C@@H](O)C[C@@H]1CC[C@@H]1[C@@H]2CC[C@]2(C)C(=O)CC[C@@H]12
inactive: [1] | [2] | [3] | [4] | [5]

CCCCN(CCCC)C(=S)[S-].CCCCN(CCCC)C(=S)[S-].[Ni+2]
inactive: [1] | [2] | [3] | [4] | [5]

CCOC(=O)C(SP(=S)(OC)OC)c1ccccc1 (stereo not given)
inactive: [1] | [2] | [3] | [4] | [5]

OC(Cc1ccccc1Cl)(Cn1cncn1)C1(Cl)CC1 (stereo not given)
inactive: [1] | [2] | [3] | [4] | [5]

CCCCCCCCCCCCN(C)C
inactive: [1] | [2] | [3] | [4] | [5]

Cc1ccccc1OP(=O)(Oc1ccccc1C)Oc1ccccc1C
active: [1] 11.9 µM | [2] 5.42 µM | [3] 20 µM | [4] 12.8 µM | [5] 20 µM

Cc1ccccc1OP(=O)(Oc1ccccc1)Oc1ccccc1
active: [1] 13.5 µM | [2] 0.731 µM | [3] 2.3 µM | [4] 20 µM | [5] 0.0187 µM

[Cl][Sn]([c]1ccccc1)([c]1ccccc1)[c]1ccccc1
inactive: [2]
active: [1] 0.169 µM | [3] 0.167 µM | [4] 1.36 µM | [5] 0.355 µM
